Where “and” joins values, the source holds several entries; their conditions need not be identical. Equal values may be shown once. Some structures have more than one record in an assay (separate samples or runs), and their calls can disagree. Calls of active or inactive are those of the source. Rule for the calls: active = hit-call score of the fitted dose curve at least 0.9, where 1 is the maximum; inactive = score below 0.9.
Tests used:
[1] = read-out: Monokine induced gamma interferon (MIG), CXCL9 (gene 4283); experiment: BSK_hDFCGF_MIG: BioMAP Diversity Plus: hDFCGF Assay for Monokine induced gamma interferon (MIG) Biomarker Activity (AID 2283063); conditions: primary human foreskin fibroblasts; actives raise or lower the signal
Method in brief: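 Human primary foreskin fibroblasts in the hDFCGF system, exposed to test chemical for 24 h; MIG measured by ELISA. Bidirectional curve fitting against DMSO negative control as activity baseline.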

[2] = read-out: Matrix Metallopeptidase 1 (MMP1), MMP1 (gene 4312); experiment: BSK_hDFCGF_MMP1: BioMAP Diversity Plus: hDFCGF Assay for Matrix Metallopeptidase 1 (MMP1) Biomarker Activity (AID 2283064); conditions: primary human foreskin fibroblasts; actives raise or lower the signal
Method in brief: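 Human foreskin fibroblasts exposed to chemical for 24 h; MMP1 detected by ELISA, with DMSO as baseline for bidirectional fitting.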

[3] = read-out: Vascular cell adhesion molecule 1 (VCAM1), VCAM1 (gene 7412); experiment: BSK_hDFCGF_VCAM1: BioMAP Diversity Plus: hDFCGF Assay for Vascular cell adhesion molecule 1 (VCAM1) Biomarker Activity (AID 2283065); conditions: primary human foreskin fibroblasts; actives raise or lower the signal;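 for AC50: VCAM-1 protein level quantified by ELISA after 24 h chemical exposure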
Method in brief: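 ELISA readout of VCAM-1 on human dermal fibroblast primary cultures, 24 h after chemical exposure. Gain or loss of signal fitted in both directions against DMSO baseline.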

[4] = read-out: Plasminogen activator inhibitor-1 (PAI1), SERPINE1 (gene 5054); experiment: BSK_hDFCGF_PAI1: BioMAP Diversity Plus: hDFCGF Assay for Plasminogen activator inhibitor-1 (PAI1) Biomarker Activity (AID 2283066); conditions: primary human foreskin fibroblasts; actives raise or lower the signal
Method in brief: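 Fibroblasts from human foreskin were treated with test chemical. After 24 h, PAI-1 was measured by ELISA. Activity was fitted in both directions relative to DMSO.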

[5] = read-out: Interferon-gamma inducible Protein 10 (IP10), CXCL10 (gene 3627); experiment: BSK_KF3CT_IP10: BioMAP Diversity Plus: KF3CT Assay for Interferon-gamma inducible Protein 10 (IP10) Biomarker Activity (AID 2283068); conditions: primary human keratinocytes with fibroblasts; actives raise or lower the signal
Method in brief: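 KF3CT co-culture (keratinocytes + foreskin fibroblasts), 24 h compound, IP-10 by ELISA; bidirectional fit vs DMSO baseline.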

[6] = BSK_KF3CT_SRB: Viability Assessment in the BioMAP Diversity Plus: KF3CT Assay (AID 2283069); conditions: primary human keratinocytes with fibroblasts;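 note: read 24 h after compound addition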
Method in brief: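 Overt cytotoxicity is assessed as total protein by sulforhodamine B staining in parallel human skin co-cultures at 24 h after dosing. DMSO serves as negative control and baseline.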

[7] = read-out: Interleukin-1 alpha (IL1a), IL1A (gene 3552); experiment: BSK_KF3CT_IL1a: BioMAP Diversity Plus: KF3CT Assay for Interleukin-1 alpha (IL1a) Biomarker Activity (AID 2283070); conditions: primary human keratinocytes with fibroblasts; actives raise or lower the signal
Method in brief: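 Readout is IL-1a level by ELISA, compared bidirectionally with DMSO as baseline. Cells: human keratinocytes co-cultured with foreskin fibroblasts, harvested 24 h post-dose.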

[8] = read-out: TIMP metallopeptidase inhibitor 2 (TIMP2), TIMP2 (gene 7077); experiment: BSK_KF3CT_TIMP2: BioMAP Diversity Plus: KF3CT Assay for TIMP metallopeptidase inhibitor 2 (TIMP2) Biomarker Activity (AID 2283071); conditions: primary human keratinocytes with fibroblasts; actives raise or lower the signal
Method in brief: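 Chemicals were dosed onto human skin primary co-cultures of keratinocytes and foreskin fibroblasts, and TIMP-2 was measured by ELISA after 24 hours. Activity in either direction was fitted relative to DMSO.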

[9] = read-out: C-C motif chemokine 2 (Homo sapiens) (UniProt P13500); experiment: BSK_KF3CT_MCP1: BioMAP Diversity Plus: KF3CT Assay for Monocyte Chemoattractant Protein 1 (MCP1/CCL2) Biomarker Activity (AID 2283073); conditions: primary human keratinocytes with fibroblasts; actives raise or lower the signal
Method in brief: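 ELISA read-out of MCP-1, 24 h post-dose, in primary human skin keratinocytes co-cultured with fibroblasts. Parallel SRB staining monitors cytotoxicity; changes fitted both directions relative to DMSO.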

[10] = read-out: Matrix Metallopeptidase 9 (MMP9), MMP9 (gene 4318); experiment: BSK_KF3CT_MMP9: BioMAP Diversity Plus: KF3CT Assay for Matrix Metallopeptidase 9 (MMP9) Biomarker Activity (AID 2283074); conditions: primary human keratinocytes with fibroblasts; actives raise or lower the signal;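 for AC50: MMP9 protein level quantified by ELISA in the co-culture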
Method in brief: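 Values come from bidirectional fitting relative to DMSO of MMP-9 levels, which were measured by ELISA. Measurements were taken 24 h after chemical dosing of a keratinocyte and foreskin fibroblast co-culture.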

[11] = read-out: urokinase plasminogen activator (uPA), PLAU (gene 5328); experiment: BSK_KF3CT_uPA: BioMAP Diversity Plus: KF3CT Assay for urokinase plasminogen activator (uPA) Biomarker Activity (AID 2283075); conditions: primary human keratinocytes with fibroblasts; actives raise or lower the signal
Method in brief: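 Values derive from bidirectional fitting against DMSO controls. Keratinocyte/foreskin fibroblast co-cultures received chemical; 24 h later uPA was detected by ELISA, with SRB total-protein staining in parallel wells for overt cytotoxicity.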

[12] = read-out: CD40, CD40 (gene 958); experiment: BSK_LPS_CD40: BioMAP Diversity Plus: LPS Assay for CD40 Biomarker Activity (AID 2283076); conditions: primary human HUVEC with PBMC; actives raise or lower the signal
Method in brief: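 In the LPS system of human endothelial cells with peripheral blood mononuclear cells, CD40 levels were read by ELISA 24 h post-treatment. Signal changes in either direction were fitted against the DMSO baseline, with parallel SRB protein staining.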

[13] = read-out: E-selectin (Homo sapiens) (UniProt P16581); experiment: BSK_LPS_Eselectin: BioMAP Diversity Plus: LPS Assay for Eselectin Biomarker Activity (AID 2283077); conditions: primary human HUVEC with PBMC; actives raise or lower the signal
Method in brief: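 E-selectin ELISA on LPS-stimulated endothelial cell/PBMC co-cultures, read 24 h post-treatment; gains and losses fitted against DMSO. Parallel SRB staining (0.1% SRB after 10% TCA fixation, 560 nm) flags overt cytotoxicity.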

[14] = read-out: Interleukin-8 (IL8), CXCL8 (gene 3576); experiment: BSK_LPS_IL8: BioMAP Diversity Plus: LPS Assay for Interleukin-8 (IL8) Biomarker Activity (AID 2283078); conditions: primary human HUVEC with PBMC; actives raise or lower the signal
Method in brief: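 ELISA read-out of IL-8 after 24 h chemical treatment of LPS-activated endothelial/PBMC human primary co-cultures. Changes either up or down relative to DMSO; overt cytotoxicity checked by sulforhodamine B staining in parallel wells.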

[15] = read-out: Interleukin-1 alpha (IL1a), IL1A (gene 3552); experiment: BSK_LPS_IL1a: BioMAP Diversity Plus: LPS Assay for Interleukin-1 alpha (IL1a) Biomarker Activity (AID 2283080); conditions: primary human HUVEC with PBMC; actives raise or lower the signal
Method in brief: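 Readout is IL-1a level by ELISA, 24 h post-dose, fitted as gain or loss relative to DMSO. System: LPS-activated human primary co-culture of vascular endothelium and peripheral blood mononuclear cells, with parallel SRB total-protein cytotoxicity.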

[16] = read-out: Monocyte Chemoattractant Protein-1 (MCP1), CCL2 (gene 6347); experiment: BSK_LPS_MCP1: BioMAP Diversity Plus: LPS Assay for Monocyte Chemoattractant Protein-1 (MCP1) Biomarker Activity (AID 2283081); conditions: primary human HUVEC with PBMC; actives raise or lower the signal;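 for AC50: secreted MCP-1 protein quantified by ELISA in culture supernatant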
Method in brief: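 Secreted MCP-1 read by ELISA at 24 h post-dosing in an LPS-activated co-culture of endothelial cells with peripheral blood mononuclear cells. Fits run in both directions, DMSO as baseline; parallel SRB staining tracks overt cytotoxicity.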

[17] = BSK_LPS_PGE2: BioMAP Diversity Plus: LPS Assay for Prostaglandin E2 (PGE2) Biomarker Activity (AID 2283082); conditions: primary human HUVEC with PBMC; actives raise or lower the signal;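 for AC50: secreted prostaglandin E2 measured by ELISA in LPS-stimulated co-culture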
Method in brief: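 Compounds were added to the LPS co-culture of endothelium and PBMC, and PGE2 was measured by ELISA after 24 h. Responses in either direction were fitted with DMSO as baseline.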

[18] = read-out: Transforming growth factor beta 1 (TGFb1), TGFB1 (gene 7040); experiment: BSK_KF3CT_TGFb1: BioMAP Diversity Plus: KF3CT Assay for Transforming growth factor beta 1 (TGFb1) Biomarker Activity (AID 2283072); conditions: primary human keratinocytes with fibroblasts; actives raise or lower the signal
Method in brief: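 KF3CT co-culture (keratinocytes + fibroblasts), 24 h exposure → TGF-b1 ELISA → bidirectional fit, DMSO = baseline. Parallel SRB total-protein staining (0.1% SRB, 10% TCA fixation, 560 nm) for cytotoxicity.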

[19] = BSK_LPS_SRB: Viability Assessment in the BioMAP Diversity Plus: LPS Assay (AID 2283079); conditions: primary human HUVEC with PBMC;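 note: total protein by sulforhodamine B absorbance as a cytotoxicity measure; measured one day after compound addition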
Method in brief: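 SRB viability endpoint: cells fixed with 10% TCA, stained with 0.1% SRB, read at 560 nm, 24 h post-dose. HUVEC/PBMC co-culture; signal change in either direction scored relative to DMSO.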

Measured: AC50

E-selectin (Homo sapiens), sequence (P16581 whole entry, looked up): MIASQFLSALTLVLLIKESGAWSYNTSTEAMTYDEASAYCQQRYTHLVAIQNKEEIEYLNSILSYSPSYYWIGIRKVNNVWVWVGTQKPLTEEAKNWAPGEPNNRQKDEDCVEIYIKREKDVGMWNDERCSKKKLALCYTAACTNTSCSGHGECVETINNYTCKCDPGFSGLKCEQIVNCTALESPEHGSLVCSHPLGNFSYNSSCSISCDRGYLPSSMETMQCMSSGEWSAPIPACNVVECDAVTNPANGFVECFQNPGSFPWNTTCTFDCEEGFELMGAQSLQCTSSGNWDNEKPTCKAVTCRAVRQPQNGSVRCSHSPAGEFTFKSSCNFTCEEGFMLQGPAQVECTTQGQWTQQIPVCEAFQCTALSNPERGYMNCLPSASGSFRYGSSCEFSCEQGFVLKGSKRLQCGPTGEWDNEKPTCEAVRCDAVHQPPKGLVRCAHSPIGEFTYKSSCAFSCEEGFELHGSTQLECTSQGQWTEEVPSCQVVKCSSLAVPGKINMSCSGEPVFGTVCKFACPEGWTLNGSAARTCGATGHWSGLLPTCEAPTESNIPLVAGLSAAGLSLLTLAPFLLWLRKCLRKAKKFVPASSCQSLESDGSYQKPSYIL

NC(=O)N(O)[C@@H]1C=C[C@H](Oc2cccc(Oc3ccc(F)cc3)c2)C1
active: [3] 8.65 µM | [5] 20 µM | [17] 8.49 µM
not listed: [18] | [19]
inactive: all other assays above

CCCCC(CC)COC(=O)CCCCC(=O)OCc1ccccc1 (configuration not stated)
not listed: [9] | [15] | [18] | [19]
inactive: all other assays above

CC(C)CCCCCCOC(=O)CCCCC(=O)OCCCCCCC(C)C
not listed: [9] | [15] | [18] | [19]
inactive: all other assays above

FC(F)(I)C(F)(F)C(F)(F)C(F)(F)C(F)(F)C(F)(F)I
inactive: [17]
active: [1] 6.07 µM [middle of 5 runs] | [2] 5.8 µM [middle of 5 runs] | [3] 3.81 µM [middle of 5 runs] | [4] 5.44 µM [middle of 5 runs] | [5] 7.76 µM [middle of 5 runs] | [6] 8.99 µM [middle of 5 runs] | [7] 7.77 µM [middle of 5 runs] | [8] 13.2 µM [middle of 5 runs] | [9] 6.01 µM [middle of 5 runs] | [10] 8.17 µM [middle of 5 runs] | [11] 11.7 µM [middle of 5 runs] | [15] 18 µM [middle of 5 runs] | [16] 36.5 µM [middle of 5 runs] | [17] 7.63 µM and 7.34 µM and 7.24 µM

CCCOC(=O)c1ccc(O)cc1
active: [17] 9.7 µM
not listed: [9] | [15]
inactive: all other assays above

Oc1cc2ccccc2c2ccccc12
active: [1] 2.78 µM | [2] 2.93 µM | [3] 2.07 µM | [4] 2.4 µM | [5] 7.34 µM | [7] 6 µM | [8] 7.99 µM | [10] 5.66 µM | [11] 7.13 µM | [12] 5.93 µM | [13] 11.1 µM | [14] 12.6 µM | [15] 7.63 µM | [16] 11.1 µM | [17] 3.34 µM
inactive: [6]

CN1CCC[C@H]1c1cccnc1
not listed: [15] | [18] | [19]
inactive: all other assays above

CCCCOCCO
not listed: [9] | [15] | [18] | [19]
inactive: all other assays above

NC(=O)N1C(=O)C(C(=O)c2cc(Cl)cs2)c2cc(F)c(Cl)cc21 (configuration not stated)
inactive: [9] | [14]
active: [1] 12.7 µM | [2] 10.3 µM | [3] 5.54 µM | [4] 1.71 µM | [5] 8.07 µM | [6] 6.16 µM | [7] 12.9 µM | [8] 11.2 µM | [10] 4.33 µM | [11] 12.5 µM | [12] 17.7 µM | [13] 1.47 µM | [15] 20 µM | [16] 5.47 µM | [17] 0.345 µM

CN(C)C=O
not listed: [18] | [19]
inactive: all other assays above

COc1ccc([N+](=O)[O-])cc1N
not listed: [9] | [15] | [19]
inactive: all other assays above

CCOC(=O)CC(O)(CC(=O)OCC)C(=O)OCC
not listed: [18]
inactive: all other assays above

OC1CCCCC1
not listed: [9] | [19]
inactive: all other assays above

CCCCCCCCOC(=O)CCCCCCCCC(=O)OCCCCCCCC
not listed: [15] | [18] | [19]
inactive: all other assays above

CC(O)CO (configuration not stated)
not listed: [9] | [18] | [19]
inactive: all other assays above

CCc1ccc(CCOc2ccc(CC3SC(=O)NC3=O)cc2)nc1 (configuration not stated)
not listed: [9] | [15]
inactive: all other assays above

CN1CCN(c2ccccc2/C=C2\SCCN(c3ccc(Cl)c(Cl)c3)C2=O)CC1
inactive: [13] | [17]
active: [1] 39 µM | [2] 38 µM | [3] 31.8 µM | [4] 9.63 µM | [5] 28.5 µM | [6] 30.8 µM | [7] 30.6 µM | [8] 28.1 µM | [9] 32.4 µM | [10] 26.8 µM | [11] 30.1 µM | [12] 7.34 µM | [14] 20 µM | [15] 20 µM | [16] 12.1 µM

Reference: PubChem BioAssay (EPA / NIEHS)
